# High-throughput results: PubChem, National Center for Advancing Translational Sciences (NCATS)
# TDP1 cell noCPT = qHTS for Inhibitors of human tyrosyl-DNA phosphodiesterase 1 (TDP1): qHTS in cells in absence of CPT | Potency, µM (series often up to 46.2 µM), for the others: at the top dose activity change, negative = growth inhibition, hits mostly inhibitors | DT40 Tdp1-/- hTDP1 cells, no CPT, ATP luminescence, 48 h | 420,000 tested, 15% active; note: potency is the fitted concentration of half-maximal effect; % is set by controls: 0 for no effect and ±100 for the full control effect; nearly all actives have a fitted effect of over 55% in size
#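 Growth of hTDP1-complemented DT40 Tdp1-knockout cells is measured by ATP luminescence after at least 48 hr compound exposure at 37 °C, with DMSO substituting for the 20 nM CPT used in the parallel screen.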
# TDP1 cell CPT = DT40-hTDP1 cell growth loss with CPT; chicken DT40 Tdp1-/-;hTDP1 cells + 20 nM CPT, ATP luminescence, 48 h; Potency, µM (top dose mostly 46.2 µM), for the others: at the highest dose activity change, negative = growth inhibition, actives largely listed as inhibitors; 420,000 tested, 12% active; note: potency is the fitted concentration of half-maximal effect; % is set by controls: 0 for no effect and ±100 for the full control effect; nearly all actives have a fitted effect of over 55% in size
#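 Chicken DT40 Tdp1-/- cells complemented with human TDP1, 400 cells/well, exposed to compounds plus 20 nM camptothecin for at least 48 h at 37 C; viability read as ATP content by CellTiter-Glo luminescence.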
# DRD3 antagonist = antagonists of human D3 dopamine receptor | D3R cells, DiscoveRx beta-arrestin luminescence, antagonist mode; hits give low values | max response, negative = inhibition, % | AID 652054 | P35462 | 360,000 tested, 2.5% active; in the data active = max response below about -50%; inconclusive = no clear call, values can overlap the other calls; note: % is set by controls: 0 for no effect and ±100 for the full control effect
# Target sequence (P35462 whole entry, looked up): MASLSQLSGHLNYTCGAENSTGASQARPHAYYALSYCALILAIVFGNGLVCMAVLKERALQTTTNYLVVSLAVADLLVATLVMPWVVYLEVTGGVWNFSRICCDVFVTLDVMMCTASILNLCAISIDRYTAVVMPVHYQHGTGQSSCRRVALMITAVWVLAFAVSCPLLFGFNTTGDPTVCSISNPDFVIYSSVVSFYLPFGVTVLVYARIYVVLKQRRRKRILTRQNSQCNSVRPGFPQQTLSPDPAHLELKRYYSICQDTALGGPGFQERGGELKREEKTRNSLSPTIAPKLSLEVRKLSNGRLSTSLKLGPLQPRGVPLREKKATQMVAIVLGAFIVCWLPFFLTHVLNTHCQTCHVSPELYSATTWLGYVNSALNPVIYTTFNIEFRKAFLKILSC
#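 Cells plated overnight at 1500 cells/well, then exposed to library compounds with dopamine controls for 90 minutes at 37 degrees C. DiscoveRx reagent added for 30–60 minutes at room temperature; luminescence read, quantitative HTS format.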
# D3 ag = agonists of human D3 dopamine receptor. P35462. D3R DiscoveRx beta-arrestin cells, luminescence, 90 min. max activation, %. 410,000 tested, 0.58% active; in the data active = max activation above about 30%; note: 0% is about no effect
#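 Agonist-mode cell screen: cells plated at 1500/well and incubated overnight at 37 °C, then exposed to library compounds for 90 min at 37 °C. Detection reagent was added for 30–60 min at room temperature, and luminescence was read.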
# IL1B secr inh = blocks inflammasome-driven IL-1 beta release. THP-1 LPS/ATP IL-1B secretion, AlphaLISA, 16 h; hits give low values. activity change, % at 57.5 µM. 360,000 tested, 4.7% active. AID 743279; in the data active = activity change below about -50%; inconclusive = mostly about -30% to -49%; note: % is set by controls: 0 for no effect and ±100 for the full control effect
#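 Secreted IL-1B measured by AlphaLISA bead assay after 16 h compound exposure of THP-1 cells; compounds (final up to 57.5 uM) added 1 h before LPS (250 ng/mL) and ATP (1.25 mM) stimulation; lower signal means less secretion.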
# ClpP mod = qHTS Assay for Activators of ClpP; ATP-dependent Clp protease proteolytic subunit (Bacillus subtilis (strain 168)), P80244; purified B. subtilis ClpP, FRET peptide cleavage, 20 min; Potency, µM (series often up to 57.5 µM), for inactives: at the top dose activity change, negative = active; 340,000 tested, 1.9% active; AID 651965, 2013; active = well fitted falling curve with a large enough effect; inconclusive = small, poorly fitted or top-dose-only effect; inactive = no such curve, though single readings can be large or run the other way; note: potency is the fitted concentration of half-maximal effect; the source files actives as falling curves though it sought activators and does not explain the sign; nearly all actives have a fitted effect of over 65% in size
# Target sequence (P80244 whole entry, looked up): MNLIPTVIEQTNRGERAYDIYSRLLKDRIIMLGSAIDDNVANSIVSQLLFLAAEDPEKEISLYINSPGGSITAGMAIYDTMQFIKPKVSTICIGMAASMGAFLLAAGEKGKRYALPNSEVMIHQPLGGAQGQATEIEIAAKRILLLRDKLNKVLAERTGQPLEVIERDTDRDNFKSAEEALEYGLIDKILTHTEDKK
#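 ClpP 10 microg/mL final, pH 8 Tris/KCl buffer with BSA, glycerol, Tween-20; compound pinned in; FRET-FV substrate; RT 20 min; Ex320/Em430; ΔFRET vs ADEP 5.8 microM, DMSO, no enzyme.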
# * hit, by the source's call; ? = inconclusive; nt = no result given; [ ] = dose if it differs, or a comment. In the library only some 21% were active in any assay of this set; here they are far more common. Unless noted, calls come from the whole dose curve; as a rule, active = well fitted inhibition curve with a large enough effect; inconclusive = small, poorly fitted or top-dose-only effect; inactive = flat fitted curve, though single readings scatter.
SMILES,TDP1 cell noCPT,TDP1 cell CPT,DRD3 antagonist,D3 ag,IL1B secr inh,ClpP mod
NCCNCCN,3%,17%,nt,11,nt,nt
CC(=O)c1ccc(S(=O)(=O)N2CCN(C)CC2)cc1,-20%,7%,-12,5,-5,nt
O=C(Nc1ccc(-c2nc3ccccc3[nH]2)cc1)C1CCCO1 (centres undefined),15µM*,18µM*,14,-4,-15,?
NCCOB(c1ccccc1)c1ccccc1,16µM*,?,nt,nt,nt,nt
Cc1ccc2c(C)c(C(=O)N(C)C(C)c3ccncn3)oc2c1C (centres undefined),-13%,-19%,0,2,0,-2%
COc1cccc(C2=NN(C(=O)c3cccs3)C(O)(C(F)(F)F)C2)c1 (centres undefined),18µM*,?,11,11,-72*,nt
CCOC(=O)[C@]12CCC=C1N(Cc1ccc3c(c1)OCO3)C(=O)[C@H](CC(=O)N1CCOCC1)C2,-3%,-14%,4,4,15,-1%
O=C(O)/C=C/c1ccc(S(=O)(=O)Nc2ccc(C(=O)NCC(=O)O)cc2)cc1,-12%,2%,0,3,25,nt
Cc1ccccc1Nc1cccc2nonc12,-25%,2%,-18,-4,-52*,-2%
CCCCc1ccc(/C=C2\C(=O)ON=C2c2ccccc2)s1,7%,4%,-3,19,8,1%
CCOC(=O)c1ccc(N2C(=O)c3n[nH]c(-c4cccs4)c3C2c2ccc(O)c(OC)c2)cc1 (centres undefined),21µM*,?,nt,-21,nt,-1%
O=C(CN1CCOCC1)Nc1ccccc1Sc1ccc(Cl)cc1,6.5µM*,?,17,2,-59*,nt
O=S(=O)(NCC1CCCO1)c1ccc(Cl)nc1 (centres undefined),14%,8%,4,1,0,nt
CCOC(=O)c1c(C)[nH]c(C(=O)OCC(=O)Nc2cccnc2Cl)c1C,?,-11%,4,1,-7,-19%
CCOc1ccc2nc(NS(=O)(=O)Cc3ccccc3)sc2c1,4.6µM*,3.3µM*,?,-2,36,-1%
COc1ccc2nc(SCc3nc(N)nc(Nc4ccccc4)n3)[nH]c2c1,16µM*,?,21,-5,-4,2%
CCOc1ccc2nc(NC(=O)CCn3cccc3)sc2c1,-2%,-9%,21,1,-11,-8%
CCOc1cc(/C=N/NC(=O)c2cc(C)n(-c3ccc(F)cc3)c2C)ccc1O,21µM*,16µM*,-8,-5,11,-15%
Cc1ccc(S(=O)Cc2ccc(C(=O)NCc3ccc(OC(C)C)cc3)o2)cc1 (centres undefined),?,?,nt,-7,nt,-5%
Cc1ccccc1Cc1ccc(Cl)nn1,3%,-4%,-7,-1,1,nt
CCOC(=O)c1ccc(NC(=O)CN2C(=O)c3cccnc3Oc3ccc(Cl)cc32)cc1,21µM*,?,nt,14,nt,?
CN1CCN(c2ncc3nc(-c4ccc(Cl)cc4)c(=O)n(C)c3n2)CC1,?,21µM*,nt,nt,nt,nt
C[C@@H]1CN([C@H](C)CO)C(=O)c2c(c3ccccc3n2C)-c2ccccc2CO[C@@H]1CN(C)C(=O)Nc1ccccc1C(F)(F)F,0%,-2%,-5,0,11,1%
O=C(Nc1nnc(S(=O)(=O)N2CCc3ccccc32)s1)c1ccccc1,?,?,nt,-16,nt,-1%
Cc1ccc(C(=O)NCc2ccc(N(C)C)cc2)cc1NC(=O)c1nsc2ccccc12,16µM*,?,nt,-6,nt,-4%
SMILES,TDP1 cell noCPT,TDP1 cell CPT,DRD3 antagonist,D3 ag,IL1B secr inh,ClpP mod
COc1cc2ncc3c(-c4ccccc4)nn(-c4ccc(C)cc4)c3c2cc1OC,16µM*,16µM*,nt,20,nt,-22%
CC(C)c1nc(NCc2ccccc2)c(C#N)c2c1CCCC2,?,?,21,0,2,8.9µM*
CC(C)Cn1c(N)c(C(=O)COC(=O)c2ccc(O)cc2)c(=O)n(C)c1=O,?,-20%,22,3,16,1%
C[C@@H](C(=O)Nc1ccc2ccccc2c1)[C@H]1C[C@]1(C)[C@H](NC(=O)c1cccnc1)c1ccccc1,?,?,-50*,0,-6,0%
Cc1ccc(NC(=O)CCc2nc3cccnc3n2-c2ccccc2)cc1Cl,16µM*,16µM*,nt,9,nt,1%
Cc1cc(C(F)(F)F)c2c(N)c(C(=O)Nc3c(Cl)cccc3Cl)sc2n1,?,?,nt,-6,nt,-3%
COc1ccccc1OCCNC(=O)CCNS(=O)(=O)c1ccc(C)cc1,-18%,-28%,20,-1,-8,nt
Cc1cc(CNC(=O)Cn2nc(C)c([N+](=O)[O-])c2C)c2ccccc2n1,?,?,-3,3,18,1%
COCC#Cc1cnc2c(c1)C(=O)N([C@H](C)CO)C[C@H](C)[C@@H](CN(C)S(=O)(=O)c1ccccc1)O2,0%,11%,24,6,20,0%
Cc1cc(C)nc(N=Nc2c(O)n(Cc3ccc(Cl)cc3)c3ccccc23)n1,18µM*,?,-21,-2,6,-1%
CCOC(=O)c1c(C)[nH]c(C)c1S(=O)(=O)NCC(=O)Nc1cccc(C(F)(F)F)c1,-22%,?,nt,-12,nt,-34%
Cc1ccc(S(=O)(=O)NC2=C(N3CCN(Cc4ccccc4)CC3)C(=O)c3ccccc3C2=O)cc1,16µM*,23µM*,-60*,-35,-11,-2%
